The results in this text go back to PubChem BioAssay (NCI).

SMILES strings stand for the structures. Values joined by “and” are separate entries in the source; they are usually repeats but may differ in a detail not shown here. Equal entries are not always repeated. This is part of a sample that, as a whole, favours compounds with a hit. Of some 83,000 tested, about 20% had one in any assay.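 Compound tested at a single concentration for 48 hours in 96-well plates; a percent growth value below 10 was scored as active.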 Active and inactive are the calls of the source.

In one experiment the test system is OVCAR-3 ovarian. As to the kind of experiment: NCI-60 one-dose screen, 48 h (100 = growth as untreated, 0 = no growth, -100 = all killed). Particulars: 10 µM. As to the method: Growth inhibition of the OVCAR-3 human tumor cell line is measured as a screen for anti-cancer activity. Cells are grown in 96 well plates and exposed to the test compound for 48 hours. Compounds are tested at a single concentration, which is 10^-5 M for most compounds. The reported endpoint is percent growth (GI% or GIPRCNT), where numbers from 0 - 100% represent growth inhibition, and numbers from -100% - 0 represent cell death. For example, a value of 40 represents 60% growth inhibition. A value of 0 means no net growth occurred over the course of the experiment. A value of -40 indicates 40% of cells at the beginning of the experiment died by the end of the experiment. A value of -100 means all cells are dead at the end of the experiment.
NCI-60 Human Tumor Cell Lines Screen was performed using the standard one-dose NCI protocol, which is described in more detail at https://dtp.cancer.gov/discovery_development/nci-60/default.htm.
Compounds with GIPRCNT values below 10 were considered active. Activity score was based on GIPRCNT using the following formula: […]
Score is 0 for GIPRCNT values of 100 or above, 50 for GIPRCNT values of 0, and 100 for GIPRCNT values of -100.
Take `CC(=O)/C=C/c1ccc(OCc2ccc(Cl)cc2)cc1`: the growth was 102% (inactive).

Still in this experiment, the particulars now being: 10 µM unless noted.
In the case of `CCOc1ccccc1NC(=O)c1cc2ccccc2cc1O`, the growth was 18.2% (inactive).
Same read-out and setting: for `C/C(=C(\c1ccc(OCCN2CCOCC2)cc1)c1ccc(OC(=O)C2CCCCC2)cc1)c1ccc(Cl)cc1` the value was 97% (inactive).
Turning to `CCOC(=O)c1cc2c(n1Cc1cc(OC)cc(OC)c1Br)-c1nc(NC(C)=O)sc1CCC2`, the growth was 81.4% (inactive).
The same measure, in the same setting: for `N#Cc1c(N)nnn1Cc1cc(=O)oc2ccc(O)cc12` the value was 113% (inactive); for `O=C1/C(=C/c2cn(-c3ccccc3)nc2-c2ccccc2)SC(=S)N1c1ccc(Cl)cc1`, 83.4% (inactive).
Regarding `COc1cccc(NC(=O)c2sc3nc(C)c(C(O)c4ccccc4)cc3c2N)c1` (stereo not given), the growth is -10.4% (active).
For the molecule `O=C(/C=C\c1ccc(Cl)c(Cl)c1)c1ccccc1`, the growth is 93.6% (inactive) and 98% (inactive).
Same read-out and setting: for `CN1C(=O)N(C)C2(c3ccccc3)N(CC(=O)Nc3ccccc3O)C(=O)NC12c1ccccc1` (stereo not given) the value was 103% (inactive).
Same read-out and setting: for `O=C(NNc1ccccc1)c1ncc[nH]1` the value was 64.3% (inactive).
Same read-out and setting: for `COc1ccc(/C=C(\C#N)c2cc3ccccc3[nH]2)cc1` the value was 14.1% (inactive).
For the molecule `CC1=CC(C)(C)NC(=S)N1c1ccc(Cl)cc1`, the growth was 110% (inactive) and 104% (inactive).
Same read-out and setting: for `COC(=O)c1[nH]nc(OC)c1C1(C(C#N)c2nc3ccccc3s2)CCCc2ccccc21` (stereo not given) the value was 98.6% (inactive); for `C[C@]12CCc3c(ccc4cc(O)ccc34)[C@@H]1C[C@H](O)[C@@H]2O`, 96.7% (inactive).
Still for that read-out and setting: for `O=c1cc(N/N=C/c2ccc(F)cc2)c2cc(Cl)ccc2[nH]1` the value was 100% (inactive); for `CC(=O)Nc1c(I)c(NC(C)=O)c(I)c(C(=O)O)c1I`, 111% (inactive) and 116% (inactive); for `O=c1ccc2nc(-c3ccccn3)nn(-c3ccccc3)c-2c1`, -21.9% (active).
On the same count and under the same terms, for `COC(=O)/C=C1/SC(=Nc2ccc([N+](=O)[O-])cc2)N(CCc2c[nH]c3ccccc23)C1=O` the value was 43.1% (inactive); for `COc1ccc(/C=C2/C(=O)N=C3N2NC(c2ccccc2)=CN3c2ccccc2)cc1`, 111% (inactive).
`COc1cc(CO)cc2cc3ccccc3nc12`: the growth was 110% (inactive).
Still for that read-out and setting: for `O=C(N/N=C/c1ccc(O)cc1O)c1cccc(Nc2ccnc(C(F)(F)F)c2)c1` the value was 32% (inactive).
With `COc1ccc(/C=C/C(=O)c2cc3c(N)c(C(=O)Nc4ccccc4Cl)sc3nc2C)cc1`, the growth was 21.1% (inactive).
On the same count and under the same terms, for `Clc1cccc(Nc2ncnc3ccc(-c4cncc(-n5cnnn5)c4)cc23)c1` the value was 66.1% (inactive).
For the molecule `O=C1/C(=C/c2ccccc2[N+](=O)[O-])Cc2ccccc21`, the growth was -23.8% (active) and -50.2% (active).
On the same count and under the same terms, for `COc1ccc(C(CC(=O)c2ccc3c(c2)OCO3)C(=O)O)cc1OC` (stereo not given) the value was 119% (inactive) and 102% (inactive); for `Nc1nc(CSc2n[nH]c(N)n2)nc(Nc2ccccc2)n1`, 105% (inactive).
On to `CC(=O)OC[C@]12CCC(C)(C)C=C1[C@H]1CC[C@@H]3[C@@]4(C)CCCNC(C)(C)[C@@H]4CC[C@@]3(C)[C@]1(C)CC2`, for which the growth was 30.7% (inactive).
The same measure, in the same setting: for `CC12CCC(C(=O)CC1=O)C2(C)C` (stereo not given) the value was 105% (inactive) and 106% (inactive).
On the same count and under the same terms, for `CCOC(=O)N(O)c1ccc(/C=C/c2ccccc2)cc1` the value was 34% (inactive) and 28% (inactive); for `[Cu+].[NH-][C@H]1C[N-]C(=O)[C@H]([C@H]2CCN=C(N)N2)[N-]C(=O)/C(=C\NC(N)=O)[N-]C(=O)[C@H](CNC(=O)C[C@@H](N)CCCN)[N-]C(=O)[C@H](CO)[N-]C1=O`, 104% (inactive).
Same read-out and setting: for `O=C(N=Nc1c(O)[nH]c2ccccc12)Nc1ccc(Br)cc1` the value was 97.4% (inactive); for `O=C1C(N2CCOCC2)=C(I)C(=O)c2ncccc21`, 69.8% (inactive).
In the case of `CN(C)C(=O)c1cc2cnc(Nc3ccc(-c4csc5c(=S)cc(N6CCOCC6)oc45)cc3)nc2n1C1CCCC1`, the growth was 13.6% (inactive).
Still for that read-out and setting: for `O=c1oc2c(Br)cc(Br)cc2cc1-c1cc(-c2ccc(-c3cc(-c4cc5cc(Br)cc(Br)c5oc4=O)nc(-c4cc5cc(Br)cc(Br)c5oc4=O)c3)cc2)cc(-c2cc3cc(Br)cc(Br)c3oc2=O)n1` the value was 104% (inactive).
Same read-out and setting: for `Clc1ccc(CNc2ccc3nc(CCC4CCCCC4)[nH]c3c2)cc1` the value was 69.6% (inactive).
On to `NC(=O)c1c(NC(=O)/C=C/c2cccs2)sc2c1CCC(=O)C2`, for which the growth was 13.8% (inactive).
For the molecule `C/C=C(/C)C(=O)O[C@@H]1CC(C)(C)CC2C34OC(=O)[C@@]21CC[C@@]3(C)[C@]1(C)CCC2C(C)(C)C(=O)CC[C@]2(C)C1C[C@@H]4Cl` (stereo not given in full), the growth was 115% (inactive).
For the molecule `O=C(/C=C/C12c3ccccc3C(c3ccccc31)C1C(=O)NC(=O)C12)c1ccncc1` (stereo not given), the growth was 4.84% (active).
Regarding `Cc1ccc(S(=O)(=O)Nc2cc(Sc3ccccc3)c(O)c3ccccc23)cc1`, the growth was -5.01% (active).

The same experiment, now with this note: 100 µM.
Consider `CC(=O)/C=C/c1ccc(OCc2ccc(Cl)cc2)cc1`, for which the growth was 50.7% (inactive).
